sEH act = soluble epoxide hydrolase activators, primary screen, biochemical, human sEH. 0.04% of 91,000 active. activation, % at 2 µM. Bifunctional epoxide hydrolase 2 (Homo sapiens), P34913. purified human sEH enzymatic activity, activator screen; in the data active means activation above about 37%
CYP2C9 act = human CYP2C9 activators, primary screen, biochemical, luminescence; recombinant CYP2C9, luciferin-H conversion; stronger effect = higher value; factor 1 = untreated enzyme, 0 = blocked; activation factor at 5 µM; 1.4% of 96,000 active;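 active means activation factor of 2 or more for CYP2C9 at a 5 µM dose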;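 further: 0 = sulfaphenazole-blocked wells and 1 = vehicle-only wells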
CYP2C9 inh = blockers of cytochrome P450 2C9 activity – biochemical, luminescence, ADME assay, primary screen; P11712; CYP2C9 Supersomes, luciferin-H conversion; inhibition, % at 5 µM; 20% of 96,000 active; AID 777, 2007;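 active means blocking of liver enzyme CYP2C9 beyond about 50% at 5 µM, limit read from the data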
CYP2C19 act = human CYP2C19 activators, primary screen, biochemical, luminescence; Cytochrome P450 2C19 (Homo sapiens), P33261; recombinant CYP2C19, luciferin-H EGE luminescence; stronger effect = higher value; 0 = fully inhibited enzyme, 1 = untreated enzyme; activation factor at 5 µM; 96,000 tested, under 10 active; AID 1025, 2008;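 active means activation factor of at least 2 at 5 µM in the primary screen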;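 further: 0 = wells with 2.5 mM tranylcypromine and 1 = vehicle-only wells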
Target sequence (P33261 whole entry, looked up): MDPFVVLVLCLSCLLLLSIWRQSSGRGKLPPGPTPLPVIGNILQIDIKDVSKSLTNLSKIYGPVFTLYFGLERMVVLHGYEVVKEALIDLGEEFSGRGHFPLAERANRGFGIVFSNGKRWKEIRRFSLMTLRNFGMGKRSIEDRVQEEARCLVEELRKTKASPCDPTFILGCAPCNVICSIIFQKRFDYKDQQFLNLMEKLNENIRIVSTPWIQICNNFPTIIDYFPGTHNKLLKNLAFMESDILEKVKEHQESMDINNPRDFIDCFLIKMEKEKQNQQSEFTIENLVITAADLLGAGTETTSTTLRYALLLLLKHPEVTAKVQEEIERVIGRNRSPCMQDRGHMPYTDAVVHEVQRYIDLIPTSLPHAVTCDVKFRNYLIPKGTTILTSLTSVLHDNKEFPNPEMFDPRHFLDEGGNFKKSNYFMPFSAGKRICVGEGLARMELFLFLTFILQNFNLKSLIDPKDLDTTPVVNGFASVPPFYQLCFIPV
CYP2C19 inhib = blockers of cytochrome P450 2C19 activity – biochemical, luminescence, ADME assay, primary screen | inhibition, % at 5 µM | AID 778, 2007 | 21% of 96,000 active | P33261 | CYP2C19 Supersomes, luciferin-H EGE luminescence, 30 min;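 active means CYP2C19 inhibition above a set limit at 5 µM in the primary screen, cut at about 50% in these data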;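 further: plate controls were negative control wells for no effect and 2.5 mM tranylcypromine positive control for full effect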
sEH inh = soluble epoxide hydrolase inhibitors, primary screen, biochemical, human sEH; Bifunctional epoxide hydrolase 2 (Homo sapiens), P34913; recombinant human sEH enzymatic activity assay; inhibition, % at 2 µM; 0.34% of 91,000 active; AID 707, 2007; in the data active means inhibition above about 80%
An asterisk follows results filed as active; nt = no result given. This is a sample that favours compounds with a hit; in the whole collection about 27% have one here.

SMILES	sEH act	CYP2C9 act	CYP2C9 inh	CYP2C19 act	CYP2C19 inhib	sEH inh
CCOC(=O)COc1nc(Nc2ccccc2C)nc(N(C)C)n1	nt	0.6	36	0.6	35	nt
CCCC(c1nnnn1Cc1ccccc1)N1CCN(c2ccccc2OC)CC1 (stereo not given)	nt	0.5	49	0.4	57*	nt
N#CC1=C(N)Oc2n[nH]c(-c3cccs3)c2C1C1CCCCC1 (stereo not given)	-4	1	2	0.5	45	3
CCOc1ccc(NC(=O)CN2C(=O)C3CCCN3C2=O)cc1 (stereo not given)	4	1	2	1.1	-9	-5
Cc1cc(C)cc(Nc2ncc3c(n2)CC(c2ccco2)CC3=O)c1 (stereo not given)	6	0.4	58*	0.6	37	-2
Cc1cc(C)n2cc(CSC3=NCCS3)nc2n1	0	1.3	-33	1.1	-10	1
CC1(C)CC(=O)C(C=NCCCn2ccnc2)=C(O)C1	3	0.9	8	0.5	48	-4
CC(C)(C)C1CCc2c(sc(NC(=O)c3cc(C4CC4)on3)c2C#N)C1 (stereo not given)	8	0.3	73*	0.9	9	-6
CCOC(=O)N1CCN(C(=O)CN(Cc2ccc(Cl)cc2)S(C)(=O)=O)CC1	-8	0.8	18	0.5	48	12
OC1CCCCC1Sc1nc2ccccc2s1 (stereo not given)	1	0.6	40	0.3	66*	-2
O=C(Nc1ccccc1)c1cccc(S(=O)(=O)N2CCCCC2)c1	-46	0.5	48	0.4	58*	46
Cc1ccc(-c2nnc(CSc3nnc(C)s3)o2)cc1	-10	1	4	0.8	17	10
NC(=O)NC(Cc1ccccc1)C(=O)NCC1(N2CCCCC2)CCCCC1 (stereo not given)	-4	1.1	-5	1.2	-18	5
O=C(CCC(=O)c1ccc[nH]1)c1ccc(Cl)cc1	19	0.9	12	0.7	30	-21
O=C(O)C1CCN(c2nc(-c3ccccc3)nc3c2oc2ccccc23)CC1	11	1.2	-16	1	-1	-11
Cc1ccc(C)c(Cn2c(CN(C)Cc3ccccc3)nc3c2c(=O)n(C)c(=O)n3C)c1	10	0.1	92*	0.3	66*	-6
O=C(Nc1ccccc1C(=O)NCCCn1ccnc1)c1ccccc1	-5	0	96*	0.2	84*	3
O=C(CCSc1ccccc1)Nc1ccc(OCc2ccccc2)cc1	-34	0.9	6	1	-5	34
COc1cc(NC(=O)C2CCCCC2)c(OC)cc1NC(=O)CN1CCCCC1	17	0.9	12	0.9	6	-18
O=C1c2ccccc2C(=O)N1OCCOCCOCCON1C(=O)c2ccccc2C1=O	-3	1.1	-5	1	-5	0
Cc1ccc(CN2CCC(C(=O)NCCC(C)C)CC2)o1	nt	0.9	13	1	4	nt
CCN1CCN(CC(=O)n2c3c(c4ccccc42)CC(C)CC3)CC1 (stereo not given)	-3	1	-2	0.5	51*	8
CC(=O)N1CCN(c2ccc(NCc3ccc(C)s3)cc2)CC1	nt	0.7	33	0.8	22	nt
COc1cc(-c2noc(CCCC(=O)NC3CCCCC3)n2)cc(OC)c1OC	-33	0.9	9	0.3	66*	32
O=C(NCC(=O)N(CCc1ccccc1)C(C(=O)NC1CCCC1)c1cccnc1)c1ccco1 (stereo not given)	2	0.5	52*	0.5	54*	-2
SMILES	sEH act	CYP2C9 act	CYP2C9 inh	CYP2C19 act	CYP2C19 inhib	sEH inh
CCCCNC(=O)CCc1nc2cccnc2n1Cc1ccc(OC)cc1	5	0.8	22	0.6	41	-3
Nc1nc(SCc2nc3scc(-c4ccccc4)c3c(=O)[nH]2)n[nH]1	-4	0.5	50*	0.8	24	2
O=S1(=O)C=C(Sc2nnc(-c3ccccc3)o2)c2ccccc21	nt	1.1	-10	1.2	-16	nt
O=C(Nc1ccc(Cl)c(Cl)c1)c1csc(-c2ccccc2)n1	-9	1.1	-13	1.1	-10	8
Cc1cc(C)c(C#N)c(SCC(=O)CC(=O)OC(C)C)n1	nt	0.5	53*	0.1	91*	nt
NS(=O)(=O)c1ccc(CCNC(=O)C2CCCCN2S(=O)(=O)c2ccccc2)cc1 (stereo not given)	-4	0.3	66*	0.9	13	6
COC(=O)CSc1ncccc1-c1nc2ccccc2[nH]1	6	0.6	43	0.4	59*	-2
O=C(COc1ccccc1Cl)N1CCN(c2ccc([N+](=O)[O-])c(N3CCOCC3)c2)CC1	-12	0.1	85*	0.7	32	12
Cc1noc(C)c1COc1ccc(C(=O)OCC(=O)NC(=O)C2COc3ccccc3O2)cc1 (stereo not given)	9	0.6	41	0.9	14	-10
O=C(CN(Cc1ccco1)C(=O)CNS(=O)(=O)c1ccccc1)NCc1ccc(F)cc1	nt	0.4	62*	0.4	61*	nt
O=C(NCc1ccncc1)c1cccc(F)c1	nt	0.8	18	0.8	18	nt
COc1ccc(OCC(O)CNC(=O)c2ccc(Br)cc2)cc1 (stereo not given)	11	0.5	46	0.5	52*	-8
O=C(C(NS(=O)(=O)c1cccs1)c1ccccc1)N1CCN(c2ccccc2F)CC1 (stereo not given)	-43	0.4	56*	0.3	69*	44
CCCCn1c(=O)[nH]c(=O)c2c1nc(COc1ccc(C#N)cc1)n2CCC	nt	0.1	90*	0.7	25	nt
O=C(Cc1cccs1)N1CCC(c2nc3c(nnn3Cc3ccc(F)cc3)c(=O)[nH]2)CC1	nt	0	96*	0.6	41	nt
COc1ccccc1CNC(=O)C1CCN(C(=O)N(C)C)CC1	0	1.4	-40	1.1	-10	3
Cc1noc(C)c1CSc1nnc2cc(C)c3ccccc3n12	nt	0.9	13	0.7	34	nt
C=C(C)CSc1nnc(-c2cccc(S(=O)(=O)N(C)C)c2)n1-c1cc(OC)ccc1OC	21	0.2	85*	0.1	86*	-17
O=C(CSc1ncnc2nc[nH]c12)N1CCN(c2ccc(Cl)cc2)CC1	2	1	3	0.9	11	-2
O=C(NC1CCCCCC1)c1c(O)c2ccccc2[nH]c1=O	-7	0.7	31	0.7	27	8
Cc1cc(C(=O)CN2C(=O)NC(Cc3c[nH]c4ccccc34)C2=O)c(C)n1C (stereo not given)	4	0.8	19	0.3	67*	-5
COc1cc(SC)ccc1C(=O)Nc1ccc2c(c1)CCN2S(C)(=O)=O	nt	1.6	-60	0.6	35	nt
CCOC(=O)C1CN(S(=O)(=O)c2ccccc2)CCN1S(=O)(=O)c1ccccc1 (stereo not given)	-7	0.3	70*	0.1	94*	6
COc1ccc(Oc2nccc(-c3ccccc3)c2C#N)cc1	10	0.7	28	0.7	30	-9
CC(Oc1ccc(Cl)cc1Cl)C(=O)Nn1cnnc1 (stereo not given)	7	nt	nt	nt	nt	-2
COc1ccc(S(=O)(=O)Nc2ccccc2C(=O)NCc2ccco2)cc1	4	1.1	-7	0.4	62*	-3
Cc1ccc2[nH]cc(C(=O)CN3CCN(c4ccccn4)CC3)c2c1	-2	0.2	84*	0.1	87*	0
CCC(C)NC(=O)CNS(=O)(=O)c1ccc(C)cc1 (stereo not given)	1	nt	nt	nt	nt	1
Cc1ccc(S(=O)(=O)N(C)CCCC(=O)N2CCN(C=O)CC2)cc1	9	0.5	45	0.7	31	-6
CCOC(=O)C1=C(C)N(CCO)C(=O)NC1c1cccc(O)c1 (stereo not given)	0	1.1	-6	1.1	-14	0
